Records with an inconclusive call do not appear. A call without a number means that no potency is given here. Unmarked numbers belong to inactive results. The source made the active and inactive calls. Calls come from the whole dose curve.
Potency is the fitted concentration of half-maximal effect.

Chain of 5-hydroxytryptamine receptor 2A (Homo sapiens) (P28223 whole entry, looked up): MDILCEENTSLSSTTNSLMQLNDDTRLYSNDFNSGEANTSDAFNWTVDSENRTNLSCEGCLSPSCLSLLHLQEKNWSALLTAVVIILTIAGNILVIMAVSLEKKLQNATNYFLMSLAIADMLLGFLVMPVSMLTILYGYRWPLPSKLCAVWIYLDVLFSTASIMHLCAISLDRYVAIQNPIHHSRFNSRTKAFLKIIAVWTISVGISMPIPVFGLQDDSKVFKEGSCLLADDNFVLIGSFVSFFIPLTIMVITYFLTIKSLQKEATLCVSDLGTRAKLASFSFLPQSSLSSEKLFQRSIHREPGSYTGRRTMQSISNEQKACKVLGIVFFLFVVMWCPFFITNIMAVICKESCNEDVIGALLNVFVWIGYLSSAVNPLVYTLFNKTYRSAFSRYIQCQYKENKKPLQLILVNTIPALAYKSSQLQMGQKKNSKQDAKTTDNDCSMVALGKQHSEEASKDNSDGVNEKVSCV

This assay addresses 5-hydroxytryptamine receptor 2A (Homo sapiens) (UniProt P28223). As to the kind of experiment: 5-hydroxytryptamine receptor 2A (HTR2A) small molecule agonists, cell-based qHTS assay (AID 1963587). Note: nearly all actives have a fitted effect of over 30% in size. To be noted: HTR2A-CHO cells, calcium flux fluorescence, agonist mode; series mostly up to 76.8 µM. An excerpt:
National Center for Advancing Translational Sciences [NCATS]
Division of Preclinical Innovation [DPI]
U.S. Environmental Protection Agency [EPA]
National Institutes of Environmental Health Sciences [NIEHS]
National Toxicology Program [NTP]
U.S. Food and Drug Administration [FDA]
The HTR2A receptor is a subtype of the 5-HT2 receptor that belongs to the serotonin receptor family and is a G protein-coupled receptor (GPCR). The HTR2A-CHO cell line stably expressing human 5-hydroxytryptamine receptor 2A (HTR2A) can be used for screening agonists of interactions between 5-HT2 and its ligands. The HTR2A-CHO calcium flux assay is a homogeneous fluorescence-based assay for detecting the intracellular calcium level using FDSS kinetic plate reader system.
HTR2A-CHO cells were dispensed at 2000 cells/3uL/well in 1536-well black-clear bottom plates using a Multidrop Dispenser. After the assay plates were incubated at a 37 C/5% CO2 incubator for 18 h, 3 uL of Dye Loading Buffer was transferred to the assay plate by a Flying Reagent Dispenser. The assay plates were incubated at 37 C for 1h. For agonist mode, 23 nL of compounds dissolved in DMSO, positive controls or DMSO only was transferred to the assay plate by a pin tool. The fluorescence intensity in the plates was measured using FDSS 7000EX kinetic plate reader for 2 min at 1 sec intervals.
For orientation: Quantitative high-throughput screening tests each substance at several concentrations.
`C[N+]1(C)[C@@H]2CC[C@H]1CC(OC(=O)C(CO)c1ccccc1)C2` (stereo not given in full): the Potency result is “inactive”.
As for `Cc1c([N+](=O)[O-])c(C)c([N+](=O)[O-])c(C(C)(C)C)c1[N+](=O)[O-]`, the Potency result is “inactive”.
The same measure, in the same setting: as for `CCOP(=S)(OCC)SCn1nnc2ccccc2c1=O`, the entry is “inactive”.
The same measure, in the same setting: next, `ClC(Cl)=C(c1ccc(Cl)cc1)c1ccccc1Cl`: “inactive”; `Cc1cccc(C)c1NC1=NCCCS1`: “inactive”; `CCC(C)c1cccc(C(C)CC)c1O` (stereo not given): “inactive”.
As for `Cc1ccc(O)cc1C`, the Potency result is “inactive”.
On the same count and under the same terms, next, `O=C(O)CBr`: “inactive”; `O=[N+]([O-])c1cccc2cccnc12`: “inactive”.
Regarding `O=C1c2ccccc2C(=O)c2ccccc21`, the activation is -4.26% [at 15.9 µM].
In the case of `COCC(C)N(C(=O)CCl)c1c(C)csc1C` (stereo not given), the Potency result is “inactive”.
`CCC(Cl)CCl` (stereo not given): the Potency entry is “inactive”.
Same read-out and setting: next, `OCCBr`: “inactive”; `CS/C(C)=N/OC(=O)N(C)SN(C)C(=O)O/N=C(\C)SC`: 43.6 µM (active); `CCc1cc2c(s1)-n1c(C)nnc1CN=C2c1ccccc1Cl`: “inactive”.
For the molecule `CC(C)(C)c1ccc(CSc2cnn(C(C)(C)C)c(=O)c2Cl)cc1`, the Potency result was “inactive”.
For `Cc1ccc(OP(=O)(Oc2ccccc2)Oc2ccccc2)cc1`, the Potency entry was “inactive”.
Still for that read-out and setting: as for `BrCCCCBr`, the entry is “inactive”.
As to `O=[N+]([O-])c1cc(Cl)c(Cl)cc1Cl`, the Potency result is “inactive”.
On the same count and under the same terms, as for `CC(C)(C#N)C(C)(C)C#N`, the entry is “inactive”.
For `C#CC1(O)CCCCC1`, the Potency result is “inactive”.
The same measure, in the same setting: next, `CCC(C)Nc1c([N+](=O)[O-])cc(C(C)(C)C)cc1[N+](=O)[O-]` (stereo not given): “inactive”; `CCOP(=S)(OCC)SCS(=O)(=O)CC`: “inactive”; `CNC(=O)Oc1cc(C)c(N(C)C)c(C)c1`: “inactive”.
Turning to `Oc1c(Cl)cc(Cl)cc1Cl`, the Potency result is “inactive”.
Take `CCOC(=O)NC(=S)Nc1ccccc1NC(=S)NC(=O)OCC`: the Potency entry is “inactive”.
Still for that read-out and setting: as for `C=CC(=O)NCNC(=O)C=C`, the entry is “inactive”; as for `CCOP(=S)(S)OCC`, “inactive”.
The same measure, in the same setting: next, `CC(Cl)(Cl)[N+](=O)[O-]`: “inactive”; `O=S(=O)(O)C(F)(F)C(F)(F)C(F)(F)C(F)(F)F`: “inactive”.
The same measure, in the same setting: next, `Cc1ccc([N+](=O)[O-])[c]2c1[O][Hg]2`: 23.9 µM (active).
For the molecule `CCN(CC)CCc1c[nH]c2ccccc12`, the Potency is 0.0091 µM (active).
For the molecule `CC(C)[C@@H](Nc1ccc(C(F)(F)F)cc1Cl)C(=O)OC(C#N)c1cccc(Oc2ccccc2)c1` (stereo not given in full), the Potency result was “inactive”.
On the same count and under the same terms, as for `CCOCCOC(C)=O`, the entry is “inactive”; as for `CC(C(O)c1ccccc1)N(C)C/C=C/c1ccccc1` (stereo not given), “inactive”.
The same measure, in the same setting: as for `CCCN`, the entry is “inactive”; as for `CC(C)(C)C(O)C(Oc1ccc(Cl)cc1)n1cncn1` (stereo not given), “inactive”.
Still for that read-out and setting: as for `CC(C)(C)C(O)C(Oc1ccc(-c2ccccc2)cc1)n1cncn1` (stereo not given), the entry is “inactive”; as for `N#CC(Br)(Br)C(N)=O`, “inactive”; as for `CCC[N+](CCC)(CCC)CCC`, “inactive”.

For the origin of these results see PubChem BioAssay (Tox21).
